Laboratory results reported in PubChem BioAssay (NCI).
This is part of a sample that, as a whole, favours compounds with a hit. Of some 79,000 tested, about 15% had one in any assay. Active and inactive are the calls of the source. No stated cut-off is given here; in the data, active means growth inhibition above about 70%; inactive means the rest. Where a SMILES comes first, the peptide text is derived from it. [ ]: non-standard residue; d: D form. The star is where a group is joined. Ac5c = NC1(C(=O)O)CCCC1; Cbz = O=C(OCc1ccccc1)*

How the values were obtained:
[1] = NCI Yeast Anticancer Drug Screen. Data for the rad50 strain (AID 155);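 further: 0% = growth of vehicle-only cultures of the same strain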; details: S. cerevisiae rad50 strain growth inhibition; at 50.0 µM; stronger effect = higher value
Procedure, shortened: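 Growth of the mutant yeast was measured after compound exposure and referenced to vehicle-treated cultures.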

[2] = NCI Yeast Anticancer Drug Screen. Data for the mec2-1 strain (AID 157); details: S. cerevisiae mec2-1 strain, at 50.0 µM, stronger effect = higher value
Procedure, shortened: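 mec2-1 yeast strain, carrying an alteration in DNA damage repair or cell cycle control, was exposed to compounds; growth inhibition was measured relative to vehicle-treated controls.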

[3] = NCI Yeast Anticancer Drug Screen. Data for the sgs1 mgt1 strain (AID 161);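 further: 0% = growth of cultures given vehicle only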; details: S. cerevisiae sgs1 mgt1 strain, at 50.0 µM, stronger effect = higher value
Procedure, shortened: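 Yeast cells carrying a defined DNA-repair defect were exposed to test compounds. Growth inhibition was measured relative to vehicle-treated controls.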

[4] = NCI Yeast Anticancer Drug Screen. Data for the cln2 rad14 strain (AID 165);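 further: 0% = growth equal to vehicle treated cultures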; details: S. cerevisiae cln2 rad14 strain, at 50.0 µM, stronger effect = higher value
Procedure, shortened: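 Yeast carrying cln2 and rad14 alterations (cell cycle control and DNA damage repair) were exposed to compounds. Growth inhibition was measured against vehicle-treated controls.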

[5] = NCI Yeast Anticancer Drug Screen. Data for the bub3 strain (AID 167); details: S. cerevisiae bub3 mutant strain, at 50.0 µM, stronger effect = higher value
Procedure, shortened: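 Whole-cell yeast assay. The mutant strain was incubated with compounds, and growth inhibition was determined by comparison with vehicle-treated cells.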

[6] = NCI Yeast Anticancer Drug Screen. Data for the mlh1 rad18 strain (AID 175); details: S. cerevisiae mlh1 rad18 strain growth inhibition; at 50.0 µM; stronger effect = higher value
Procedure, shortened: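 Growth inhibition of the yeast strain was measured after compound exposure and expressed relative to vehicle-treated controls. The strain carries defined defects in DNA damage repair.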

Measured: growth inhibition

O=[N+]([O-])c1ccc(S(=O)(=O)N(CCCBr)c2ccccc2)cc1
inactive: [1] 48.4% | [2] 42.6% | [4] 24.6% | [5] 44.5%
active: [3] 72.7% | [6] 74.3%

Nc1ccc(C(=O)OCCN2CCN(CCOC(=O)c3ccc(N)cc3)CC2)cc1
inactive: [1] 28.9% | [2] 13.4% | [3] 12.6% | [4] 16.2% | [5] 1.6% | [6] 28.4%

C/C=C/C=C\C(=O)C1c2cccc(O)c2C(=O)c2c(O)cc(C)cc21 (stereo unspecified)
inactive: [1] 40.4% | [2] 20.9% | [3] 12.3% | [4] 29.6% | [5] 37.5% | [6] 34.1%

CN1C(=O)N/C(=C\c2ccc(S(=O)(=O)N/N=C\C(O)C(O)C(O)CO)cc2)C1=O (stereo unspecified)
inactive: [1] -25.4% | [2] -15% | [3] -22.9% | [4] 4.15% | [5] -39.1% | [6] -35%

Cc1ccc(C)c(NC(=O)C(=O)C(C2C(C)CC(=O)C2CC(=O)O)[N+](=O)[O-])c1 (stereo unspecified)
inactive: [1] 7.05% | [2] 10.9% | [3] -8.05% | [4] 10.8% | [5] 6.6% | [6] 1.7%

NC1=CCNN1
inactive: [1] 8.7% | [2] -21.9% | [3] 4.1% | [4] 4.1% | [5] 11.3% | [6] 14.4%

Cc1cc(S(=O)(=O)Nc2nc(N)nc(N3CCOCC3)n2)c(SCC(=O)O)cc1Cl
inactive: [1] 5.75% | [2] 19.4% | [3] 15.2% | [4] 12.9% | [5] 6.25% | [6] 18.2%

CC(=O)c1cc([N+](=O)[O-])c[nH]1
inactive: [1] 9.05% | [2] 1.45% | [3] 1.1% | [4] -19.1% | [5] 9.25% | [6] 0.5%

CCCCC(N)=O
inactive: [1] -21.9% | [2] -9.05% | [3] 9.8% | [4] 5.7% | [5] -5.2% | [6] 4.3%

C/C=C(\C)C(=O)N/N=C\C=C\c1ccccc1
inactive: [1] -12.2% | [2] -10.8% | [3] 0.95% | [4] -44.8% | [5] -16.1% | [6] -7.05%

O=C(O)CNC(=O)C1(NC(=O)CNC(=O)OCc2ccccc2)CCCC1 (Cbz-Gly-[Ac5c]-Gly-OH)
inactive: [1] 4.7% | [2] 20.3% | [3] 11.2% | [4] -2.3% | [5] -5.05% | [6] 18.3%

COC(=O)N1c2ccccc2C23CCN4CCCC5(CCC12C(C(=O)O)C5)C43 (stereo unspecified)
inactive: [1] -2.6% | [2] 8.2% | [3] 0.15% | [4] -9.45% | [5] 3.9% | [6] 9.7%

CC1CCc2[nH]nc(CC3CC(=O)NC(=O)C3)c2C1 (stereo unspecified)
inactive: [1] 15.9% | [2] -2.2% | [3] 10.8% | [4] 27.2% | [5] -7.35% | [6] 3.7%

CC(NNC(=S)N1CCCC1)c1cccc[n+]1[O-] (stereo unspecified)
inactive: [1] 3.4% | [2] -2.85% | [3] 8.4% | [4] -4.9% | [5] 8.3% | [6] 13.9%

COc1cc(OC)c(NC(N)=O)cc1Cl
inactive: [1] 2.3% | [2] -35% | [3] 3.55% | [4] 9.75% | [5] 5.75% | [6] -15.8%

N#CC(C#N)SCc1ccccc1
inactive: [1] 17.1% | [2] 2.25% | [3] -5.4% | [4] 6.25% | [5] 9.3% | [6] 17.8%

O=C1CC2CC1C1CCCC21 (stereo unspecified)
inactive: [1] -32.5% | [2] -18.5% | [3] -56% | [4] -10.2% | [5] -31.4% | [6] -40.7%

O=C(C1CC=CCC1C(=O)N1CCCCC1)N1CCCCC1 (stereo unspecified)
inactive: [1] 11.1% | [2] -8.65% | [3] -6.2% | [4] -3.7% | [5] 9.1% | [6] -16.9%

CCOC(=O)C1CN(CCc2ccccc2)CCC1=O (stereo unspecified)
inactive: [1] 30.9% | [2] -8.65% | [3] 32.1% | [4] 16.5% | [5] 42.8% | [6] 31.8%

Cc1ccc(C2[C@H]3C(=O)N(c4ccc(Cc5ccc(N6C(=O)[C@@H]7ON(c8ccccc8)C(c8ccc(C)cc8)[C@@H]7C6=O)cc5)cc4)C(=O)[C@H]3ON2c2ccccc2)cc1 (stereo partly specified)
inactive: [1] -23.9% | [2] -17.9% | [3] -8.1% | [4] 26.9% | [5] -5.75% | [6] -10.8%

Ic1ccccn1
inactive: [1] 15.3% | [2] -11.3% | [3] -9.05% | [4] -29.8% | [5] -8.15% | [6] -1.2%

Cc1ccc(/C(C#N)=C/c2cccc([N+](=O)[O-])c2)cc1
inactive: [1] -3.1% | [2] -30.2% | [3] -32% | [4] 24.4% | [5] -17.4% | [6] -4.15%

CCOC(=O)C(CC(c1ccc2c(c1)OCO2)C(C(=O)N(C(C)C)C(C)C)[N+](=O)[O-])C(=O)OCC (stereo unspecified)
inactive: [1] 54.9% | [2] 21.4% | [3] 60.5% | [4] 16.2% | [5] 11.8% | [6] 26.4%

O=C(CN1CCCc2ccccc21)c1ccc(Cl)cc1
inactive: [1] -13.2% | [2] -2.05% | [3] 2.55% | [4] 9.2% | [5] 14.1% | [6] 4.35%

CCCCCNc1ncnc2c1cnn2C
inactive: [1] 7.6% | [2] 0.6% | [3] -1.35% | [4] -12.4% | [5] 22.6% | [6] -0.4%

Cc1cc(C(N)=O)c2ccccc2n1
inactive: [1] -11% | [2] -47.2% | [3] -15.7% | [4] 11.4% | [5] -34.4% | [6] -6.25%

CC(c1ccccc1)n1cnc2c(=S)nc[nH]c21 (stereo unspecified)
inactive: [1] 17.1% | [2] -20.9% | [3] -7.55% | [4] 3.35% | [5] -5.85% | [6] -9.95%

[Fe+2].[Fe+2].c1ccc2c(c1)-c1nc-2nc2[n-]c(nc3nc(nc4[n-]c(n1)c1ccccc41)-c1ccccc1-3)c1cc3c4nc5nc(nc6[n-]c(nc7nc(nc([n-]4)c3cc21)-c1ccccc1-7)c1ccccc61)-c1ccccc1-5
inactive: [1] -5.95% | [2] -18.9% | [3] -14.2% | [4] -23% | [5] 6.75% | [6] 2.35%

O=C(c1nc2ccc(Cl)cc2[nH]c1=O)C(O)c1ccc2c(c1)OCO2 (stereo unspecified)
inactive: [1] -10.9% | [2] -10.2% | [3] -3.85% | [4] 21.1% | [5] -13.2% | [6] 5.2%

CN1C(CC(=O)c2ccccc2)CCCC1CC(O)c1ccccc1 (stereo unspecified)
inactive: [1] 13.9% | [2] 2.25% | [3] 25.4% | [4] 40.4% | [5] -2.4% | [6] 36.1%

CCc1nnc2sc(=S)[nH]n12
inactive: [1] -7.65% | [2] -14.6% | [3] -15.8% | [4] -7.4% | [5] 2.45% | [6] -12.9%

CCCCOC(=O)CNC(=O)OC(C)(C)C
inactive: [1] -4.5% | [2] 11.8% | [3] -10.1% | [4] -2.1% | [5] -3.25% | [6] -15.5%

Cc1cc(N/N=C/c2ccc(Cl)cc2)c2cc3c(cc2n1)OCO3
inactive: [1] 24.2% | [2] -4.5% | [3] -7% | [4] 1.6% | [5] 27.5% | [6] 14.7%

NC(=S)NNC(=O)c1cccs1
inactive: [1] -9.9% | [2] -10.2% | [3] 22.6% | [4] 3.35% | [5] 7.05% | [6] 9.75%

COC(CNc1nc2c(s1)c1c(O)c3c(O)c(C)c4c(c32)C(=O)C(C)(O/C=C\C(OC)C(C)C(OC(C)=O)C(C)C(O)C(C)C(O)C(C)/C=C/C=C(/C)C(=O)N1)O4)OC (stereo unspecified)
inactive: [1] 6.15% | [2] -5.6% | [3] -13% | [4] 14.3% | [5] -15.6% | [6] -4.65%

CC1=C(C(=O)NC(C)(C)C)CC(C(=O)NC(C)(C)C)C(C)N1 (stereo unspecified)
inactive: [1] -21.4% | [2] -25.8% | [3] -17.6% | [4] 2.45% | [5] -3.2% | [6] -18.2%

COc1cc2c3c(c1)SC(C)C(=O)N3CCN2 (stereo unspecified)
inactive: [1] -7.85% | [2] -19.9% | [3] 2.55% | [4] 10.2% | [5] -3.5% | [6] 6.55%

C/C(=N\N=C(/C)c1ccc(Br)s1)c1ccc(Br)s1
inactive: [1] -42.5% | [2] -35% | [3] -23.7% | [4] -18.3% | [5] -12.8% | [6] -28.1%

CONC(CC(=O)c1ccccc1)c1ccccc1 (stereo unspecified)
inactive: [1] 23.4% | [2] 6.95% | [3] 5.75% | [4] 2.7% | [5] 14.2% | [6] 5.65%

Fc1ccc(CC(F)F)cc1
inactive: [1] -2.55% | [2] -6.2% | [3] 14.4% | [4] 4.6% | [5] -23.6% | [6] 3.25%

Cc1cc(O[Si](C)(C)C)nc(O[Si](C)(C)C)n1
inactive: [1] 1.7% | [2] -3.7% | [3] 0.15% | [4] -49% | [5] -40.3% | [6] 11.9%
